From PubChem BioAssay AID1542 (National Center for Advancing Translational Sciences (NCATS), 2009)
Results filed as inconclusive are left out. The call rests on the fitted dose curve; in most records, active means well fitted curve in the direction sought with a large enough effect; inconclusive means small, poorly fitted or top-dose-only effect, or effect the other way, or another doubt; inactive means no such curve, though single readings can be large or run the other way.

Biological target: Pyruvate kinase PKM (Homo sapiens) (UniProt P14618)
Sequence (P14618 whole entry, looked up, canonical isoform): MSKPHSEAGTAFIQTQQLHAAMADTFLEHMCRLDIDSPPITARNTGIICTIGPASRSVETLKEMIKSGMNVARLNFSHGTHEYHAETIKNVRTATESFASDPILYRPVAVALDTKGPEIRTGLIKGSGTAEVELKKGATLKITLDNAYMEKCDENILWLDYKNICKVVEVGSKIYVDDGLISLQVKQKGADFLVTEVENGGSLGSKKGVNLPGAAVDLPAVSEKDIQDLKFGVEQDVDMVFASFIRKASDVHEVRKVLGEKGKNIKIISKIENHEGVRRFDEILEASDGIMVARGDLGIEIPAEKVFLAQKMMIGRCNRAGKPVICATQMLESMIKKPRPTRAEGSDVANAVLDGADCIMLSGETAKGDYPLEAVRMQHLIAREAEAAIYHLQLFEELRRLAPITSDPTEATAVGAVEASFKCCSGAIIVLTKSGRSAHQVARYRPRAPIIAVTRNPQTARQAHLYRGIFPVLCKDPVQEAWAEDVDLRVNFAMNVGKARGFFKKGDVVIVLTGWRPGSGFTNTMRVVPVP
Assay: Secondary assay for Activators of Human Pyruvate Kinase M1 isoform
Conditions: purified hPK-M1, LDH-coupled NADH fluorescence kinetic; series mostly up to 57.5 µM; activity change, positive = activation: at the top concentration
Text: Confirmatory assay NIH Chemical Genomics Center [NCGC] Matthew G. Vander Heiden, M.D., Ph.D. [Harvard Medical School, 77 Avenue Louis Pasteur, Boston, MA 02115] NCGC Assay Overview: Human pyruvate kinase […] (hPK-M1)enzyme was supplied as a highly purified (>95% pure) preparation from Harvard Medical School and a secondary assay was used to evaluate compounds. This assay couples the formation of pyruvate from hPK-R using lactate dehydrogenase (LDH) and NADH. The depletion of NADH is followed in a fluorescent-based kinetic assay that follows the formation of pyruvate to lactate, as catalyzed LDH. Pyruvate kinase substrates, PEP and ADP, were present in the assay at 0.1 mM and 4 mM respectively. In this kinetic assay initial rates were determined by following the fluorescence of NADH depletion.
NCGC Assay Protocol Summary: Three uL of substrate mix (final concentration, 50 mM Tris-Cl pH 8.0, 200 mM KCl, 15 mM MgCl2, 0.1 mM PEP, 4.0 mM ADP, and 0.2 mM NADH) was dispensed into black-solid 1536 well plates. 23 nL of compounds were delivered by a pin tool and 1 uL of enzyme mix (final concentrations, 10 nM hPK-M1 and 1 uM of LDH) was added. Plates were immediately placed in ViewLux (Perkin Elmer) and NADH fluorescence was determined at 30 second exposure intervals for between 3 and 6 minutes. Data were normalized to the uninhibited controls.

Activity change, positive = activation, inactive:
Cc1cc2c(s1)c1cnn(Cc3ccc(Cl)cc3)c(=O)c1n2C -0.421%
Cc1cc2c(s1)c1cnn(Cc3c(F)cccc3Cl)c(=O)c1n2C 12.7%
Cc1cc2c(s1)c1cnn(Cc3ccccc3F)c(=O)c1n2C 1.47%
Cn1c2cc(C(=O)O)sc2c2cnn(Cc3ccccc3F)c(=O)c21 -11.8%
O=S(=O)(c1ccc2c(c1)OCCO2)N1CCN(S(=O)(=O)c2cc(F)c(Br)cc2F)CC1 -15.8%
C[C@@H]1CN(S(=O)(=O)c2c(F)cccc2F)CCN1S(=O)(=O)c1ccc2c(c1)OCCO2 12%
O=S(=O)(c1ccc2c(c1)OCCO2)N1CCN(S(=O)(=O)c2c(F)cccc2F)CC1 8.24%
O=S(=O)(NC1CCC(NS(=O)(=O)c2c(F)cccc2F)CC1)c1ccc2c(c1)OCCO2 (stereo not given) 3.43%
Cc1cc2c(s1)c1cnn(Cc3cccc(F)c3)c(=O)c1n2C 14.8%
O=C(O)Cc1cc(F)c(S(=O)(=O)N2CCN(S(=O)(=O)c3ccc4c(c3)OCCO4)CC2)cc1F 19%
CC(C)c1cc2c(s1)c1cnn(Cc3ccccc3F)c(=O)c1n2C 2.22%
COC/C=C/c1cc(F)c(S(=O)(=O)N2CCN(S(=O)(=O)c3ccc4c(c3)OCCO4)CC2)cc1F -14.8%
O=C1CN(S(=O)(=O)c2c(F)cccc2F)CCN1S(=O)(=O)c1ccc2c(c1)OCCO2 -4.39%
Cc1cc2c(s1)c1cnn(Cc3ccc(C(F)(F)F)cc3F)c(=O)c1n2C 9.47%
O=S(=O)(NCC1CN(S(=O)(=O)c2c(F)cccc2F)C1)c1ccc2c(c1)OCCO2 -5.12%
O=C(c1c(F)cccc1F)N1CCN(S(=O)(=O)c2ccc3c(c2)OCCO3)CC1 9.03%
O=S(=O)(c1ccc2c(c1)OCCCO2)N1CCN(S(=O)(=O)c2c(F)cccc2F)CC1 4.66%
C=Cc1cc2c(s1)c1cnn(Cc3ccccc3F)c(=O)c1n2C -6.78%
COc1ccc(S(=O)(=O)N2CCN(S(=O)(=O)c3ccc4c(c3)OCCO4)CC2)cc1 -6.87%
Cn1c2cc(S(C)(=O)=O)sc2c2cnn(Cc3ccccc3F)c(=O)c21 23.4%
Cc1cc2c(s1)c1cnn(Cc3ccc(F)cc3)c(=O)c1n2C 7.03%
O=C(O)CCc1cc(F)c(S(=O)(=O)N2CCN(S(=O)(=O)c3ccc4c(c3)OCCO4)CC2)cc1F 2.14%
CCOC(=O)/C=C/c1cc(F)c(S(=O)(=O)N2CCN(S(=O)(=O)c3ccc4c(c3)OCCO4)CC2)cc1F -2.46%
O=S(=O)(NC1CCN(S(=O)(=O)c2ccc3c(c2)OCCO3)CC1)c1c(F)cccc1F -0.701%
C[C@H]1CN(S(=O)(=O)c2ccc3c(c2)OCCO3)CCN1S(=O)(=O)c1c(F)cccc1F 14.6%
O=C(O)/C=C/c1cc(F)c(S(=O)(=O)N2CCN(S(=O)(=O)c3ccc4c(c3)OCCO4)CC2)cc1F -16.2%
O=S(=O)(c1ccc2c(c1)OCCO2)N1CCN(S(=O)(=O)c2ccccn2)CC1 -9.53%
O=C(N1CCc2ccc(S(=O)(=O)N3CCN(S(=O)(=O)c4ccc5c(c4)OCCO5)CC3)cc2C1)C(F)(F)F -17.2%
C=Cc1cc(F)c(S(=O)(=O)N2CCN(S(=O)(=O)c3ccc4c(c3)OCCO4)CC2)cc1F -7.75%
O=c1[nH]c2ccc(S(=O)(=O)N3CCN(S(=O)(=O)c4c(F)cccc4F)CC3)cc2[nH]c1=O -22%
O=C(O)c1cc(F)c(S(=O)(=O)N2CCN(S(=O)(=O)c3ccc4c(c3)OCCO4)CC2)cc1F 19.7%
O=S(=O)(c1ccc2c(c1)OCCO2)N1CCN(S(=O)(=O)c2ccc3nc(Cl)c(Cl)nc3c2)CC1 28.8%
O=S(=O)(c1ccc2c(c1)OCCO2)N1CCN(S(=O)(=O)c2ccc3c(c2)OCCO3)CC1 4.7%
CCOC(=O)CCc1cc(F)c(S(=O)(=O)N2CCN(S(=O)(=O)c3ccc4c(c3)OCCO4)CC2)cc1F -4.06%
COC(=O)c1cc(F)c(S(=O)(=O)N2CCN(S(=O)(=O)c3ccc4c(c3)OCCO4)CC2)cc1F -0.231%
Cc1cc2c(s1)c1cnn(Cc3ccccc3F)c(=O)c1n2Cc1ccccc1F 21.1%
COc1ccc(S(=O)(=O)N2CCN(S(=O)(=O)c3c(F)cccc3F)CC2)cc1 5.64%
O=S(=O)(c1ccc2nc(Cl)c(Cl)nc2c1)N1CCN(S(=O)(=O)c2c(F)cccc2F)CC1 17.4%
Cc1cc2c(s1)c1cnn(Cc3c(F)c(F)cc(F)c3F)c(=O)c1n2C 9.56%
Cn1ccc2cc(S(=O)(=O)N3CCN(S(=O)(=O)c4c(F)cccc4F)CC3)ccc21 14.4%
